The nature of assay [1]: inhibitors of TNFa-induced NFkB p65 translocation, primary screen, imaging, HUVEC, MLSMR starter and 10KST1 sets (AID 438;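 active = inhibition above 20% together with a positive visual image hit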;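 also: compound added about 3h40 before a 20 min TNFalpha stimulation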;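 as to inhibition: signal is the nuclear over cytoplasmic p65 intensity ratio per well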). The conditions noted are these: HUVEC TNFa-induced p65 nuclear translocation; cell count: measured here: nuclei count (cytotoxicity indicator), at 2.08 µM; inhibition: at 2 µM, stronger effect = higher value, 0% TNFa-plus-vehicle, 100% no-TNFa wells.
Assay [2] can be described thus: inhibitors of mutant huntingtin aggregation, primary screen, imaging, exon1htt(103Q)mCFP cells, high-content imaging (AID 483;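 active = visual image review flags a hit and inhibition of aggregation exceeds 20%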;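 also: compound exposure lasted 3 days before fixation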;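 as to nuclei count: percent of the per-plate median nuclei count of sample wells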). The conditions noted are these: exon1htt(103Q)mCFP cell line, aggregate imaging, at 2 µM; inhibition of aggregation: stronger effect = higher value; nuclei count: measured here: cell count, toxicity.
The nature of assay [3]: inhibitors of E-selectin induction by TNFa, primary screen, imaging, HUVEC, immunofluorescence, MLSMR starter and 10KST1 sets (AID 487;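 active = visually confirmed hit in the image check and inhibition above 20%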;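 as to inhibition: signal is fraction of cell area covered by stained E-selectin grains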;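 as to nuclei count: 100% = median nuclei count of all wells on the same plate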). The conditions noted are these: HUVEC TNFalpha-induced E-selectin immunofluorescence imaging, at 2 µM; inhibition: stronger effect = higher value; nuclei count: measured here: cell number, toxicity.
Assay [4] can be described thus: DUSP6 inhibitors restoring Erk phosphorylation by chemical complementation, primary imaging in DUSP6-transfected HeLa (AID 609;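 active = compounds giving at least 50% inhibition in the cell-based MKP-3 phosphatase rescue imaging test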;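 as to inhibition: phospho-Erk level distribution per well compared with pooled transfected vehicle control wells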). Conditions: HeLa MKP-3 transfected, phospho-Erk imaging KS statistic, at 10 µM, cells stimulated with TPA for 15 min.
Assay [5] addresses Dual specificity protein phosphatase 6 (Homo sapiens) (UniProt Q16828). The description is as above. Conditions: HeLa MKP-3 transfected, phospho-Erk imaging KS statistic; at 10 µM; stronger effect = higher value; cells stimulated with TPA for 15 min.
Assay [6] addresses Voltage-gated potassium channel subunit beta-2 (Rattus norvegicus) (UniProt P62483). Description: KvBeta enzyme negative modulators, primary screen, biochemical, NADPH fluorescence (AID 622;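 active = fluorescence slope higher than the sample average by over 3 SD, cut at about -0.22 in these data, passing the limit was not always enough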;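 also: slope of raw intensity against log time taken from 70 to 1610 s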). Conditions: recombinant KvBeta, 4-cyanobenzaldehyde reduction, at 10 µM, stronger effect = higher value.
For assay [7] the target is unchanged. Description: KvBeta positive modulators, primary screen, biochemical, NADPH fluorescence (AID 623;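 active = NADPH fluorescence slope more negative than the mean of all samples by about 3 SD, 99.7% confidence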;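 also: fluorescence intensity change per second fitted from 20 to 320 s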). Conditions: Recombinant KvBeta, NADPH fluorescence decrease slope, 10 min; at 10 µM; stronger effect = lower value.
Assay [8] concerns the target Alpha-2C adrenergic receptor (Homo sapiens) (UniProt P18825). Description: modulators of alpha2C/GIRK thallium flux, primary screen, cell-based, HEK293 alpha2C/GIRK1/2 (AID 624;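 active = fluorescence slope after compound addition differing from the mean of all screened samples at 99.7% confidence, in either direction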;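 also: slope of fluorescence ratio to pre-addition baseline per second over 15 to 24 s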). Conditions: thallium flux BTC fluorescence, at 10 µM, actives lie on both sides.
Assay [9] is described as follows: inhibitors of larval lipid processing in zebrafish, primary screen, whole organism, PED6 fluorescence, gall bladder and intestine (AID 686;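 active = a full or partial loss of lipid-probe fluorescence in the fish gall bladder, intestine or both, judged by eye; inactive = no fluorescence loss, or compound toxic to the fish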;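 also: larvae 5 to 7 days old with five fish per well; signal comes from phospholipase A2 cleavage of quenched PED6 carried via bile; overnight exposure to compound and PED6 before scoring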). Conditions: Zebrafish larvae PED6 lipid processing, fluorescence scoring; screened at 20 µM (by protocol).
Assay [10] in a line: inhibitors of Chlamydomonas gravitaxis, primary screen, whole organism, Chlamydomonas reinhardtii, WT vs cilia-less mutant, absorbance, 96-well (AID 463189).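 Also: 0% = wild type cc124 cells in DMSO and 100% = ciliumless bld1 mutant cells.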 The conditions noted are these: OD600 absorbance, 2 days, at 10 µM, stronger effect = higher value.
Assay [11] can be described thus: inhibitors of Sendai virus-induced IRF3 signaling, primary screen, TLR/RLR signaling modifier project, cell-based, Sendai virus stimulus, luciferase, 10K MLSCN set (AID 602276;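 active = inhibition at or above 50% at 10 µM; inactive = inhibition below 50%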;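 also: firefly luciferase from ISG56 promoter only with Renilla not read in this screen; 0% = Sendai virus plus DMSO and 100% = medium plus DMSO without virus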). The conditions noted are these: HEK293 RL24 IRF3 luciferase reporter, at 10 µM, stronger effect = higher value.
Assay [12] in a line: inhibitors of poly I:C-induced TLR3 signaling, primary screen, cell-based, poly I:C stimulus, luciferase, 10K MLSCN set (AID 602277;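 active = inhibition of the reporter signal at or above 50%; inactive = inhibition below 50%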). The conditions noted are these: HEK293-TLR3 RL24 IRF3 luciferase reporter, at 10 µM, stronger effect = higher value.
The mark [13] stands for this setting: measured here: cell density z-score.
The mark [14] stands for this setting: measured here: nuclear c-Myc green intensity z-score.
[15] abbreviates: measured here: nuclear pErk red intensity z-score, stronger effect = higher value.

SMILES strings stand for the structures. “And” between values parts separate entries of the source, which are not always exact repeats. Equal values may be shown once. The source made the active and inactive calls.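 The calls were made as follows, unless noted: active = inhibition at or above 50% relative to wild type and mutant plate controls; inactive = inhibition below 50%.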

Chain of Alpha-2C adrenergic receptor (Homo sapiens) (P18825 whole entry, looked up): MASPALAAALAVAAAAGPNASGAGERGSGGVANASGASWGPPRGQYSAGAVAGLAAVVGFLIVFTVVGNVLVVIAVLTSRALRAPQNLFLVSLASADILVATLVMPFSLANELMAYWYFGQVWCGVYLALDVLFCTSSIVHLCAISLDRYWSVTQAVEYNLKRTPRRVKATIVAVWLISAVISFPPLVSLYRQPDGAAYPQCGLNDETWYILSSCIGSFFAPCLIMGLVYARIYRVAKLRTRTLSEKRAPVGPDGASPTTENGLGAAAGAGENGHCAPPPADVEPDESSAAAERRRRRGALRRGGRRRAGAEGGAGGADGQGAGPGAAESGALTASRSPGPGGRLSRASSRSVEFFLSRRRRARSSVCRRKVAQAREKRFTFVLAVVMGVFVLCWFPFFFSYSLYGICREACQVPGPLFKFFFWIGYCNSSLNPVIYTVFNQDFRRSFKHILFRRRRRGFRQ
Chain of Voltage-gated potassium channel subunit beta-2 (Rattus norvegicus) (P62483 whole entry, looked up): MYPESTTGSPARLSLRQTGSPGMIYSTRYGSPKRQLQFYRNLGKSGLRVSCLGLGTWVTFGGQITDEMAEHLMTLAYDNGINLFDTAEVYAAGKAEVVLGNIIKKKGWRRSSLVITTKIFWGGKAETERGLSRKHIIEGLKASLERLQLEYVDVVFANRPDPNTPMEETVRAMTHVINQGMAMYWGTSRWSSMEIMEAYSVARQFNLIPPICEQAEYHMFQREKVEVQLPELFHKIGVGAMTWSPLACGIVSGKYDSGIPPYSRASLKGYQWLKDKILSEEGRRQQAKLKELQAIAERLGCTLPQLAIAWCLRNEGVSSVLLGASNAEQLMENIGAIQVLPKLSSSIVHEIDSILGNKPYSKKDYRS
Chain of Dual specificity protein phosphatase 6 (Homo sapiens) (Q16828 whole entry, looked up): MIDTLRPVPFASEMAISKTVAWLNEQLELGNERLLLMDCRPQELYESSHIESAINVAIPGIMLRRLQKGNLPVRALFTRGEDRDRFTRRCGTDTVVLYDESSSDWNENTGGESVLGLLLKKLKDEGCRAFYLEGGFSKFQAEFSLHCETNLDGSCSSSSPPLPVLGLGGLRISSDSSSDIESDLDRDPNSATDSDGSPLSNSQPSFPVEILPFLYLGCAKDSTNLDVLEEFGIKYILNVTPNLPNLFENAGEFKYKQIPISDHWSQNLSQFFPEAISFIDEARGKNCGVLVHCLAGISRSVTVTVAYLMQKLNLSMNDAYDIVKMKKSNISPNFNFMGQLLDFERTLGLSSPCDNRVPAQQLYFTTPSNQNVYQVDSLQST

Regarding `COCCOC(=O)C1=C(C)NC(C)=C(C(=O)OC(C)C)C1c1cccc([N+](=O)[O-])c1` (stereo not given), the cell count in [1] is 617. Further, the inhibition in assay [1] was -5.1% (inactive); in [3], -38.8% (inactive); in [5], 32.3% (inactive); in [10], 10.2% (inactive) and -3.02% (inactive); in assay [11], 19.6% (inactive); in assay [12], 25.9% (inactive). Moreover, the inhibition of aggregation in assay [2] was -29.1% (inactive). Further, the nuclei count amounted to 98.9% in assay [2] and 122% in assay [3]. Moreover, the z-score in [4] (setting [13]) is -0.996; in assay [4] (setting [14]), 0.882; in assay [4] (setting [15]), -0.963. The fluorescence slope in assay [6] is -0.534 (inactive). The NADPH fluorescence slope in [7] is 2.5e-05 (inactive). In addition, the slope in [8] is 0.00348 (inactive). The outcome in [9] was inactive.

In the case of `CN(C)c1ccc(C=NCC2(O)CCOC(C)(C)C2)cc1` (stereo not given), the cell count in assay [1] was found to be 470. The inhibition is -13.2% (inactive) in assay [1]; -145% (inactive) in [3]; 17.5% (inactive) in assay [5]; 7.69% (inactive) in [10]; 13% (inactive) in assay [11]; 13.9% (inactive) in [12]. Besides, the inhibition of aggregation in assay [2] is -13.7% (inactive). Also, the figures for the nuclei count in assay [2] and in assay [3] were 108% and 144%, respectively. Moreover, the z-score in assay [4] (setting [13]) is -1.86; in assay [4] (setting [14]) it was -0.94; in assay [4] (setting [15]), 0.52. Moreover, the fluorescence slope in [6] was -0.423 (inactive). Besides, the NADPH fluorescence slope in [7] was -0.000132 (inactive). For the same molecule, in assay [8], the slope is 0.00493 (inactive). Also, the outcome in assay [9] was inactive.

Take `CCCCC(=O)O[C@]1(C(=O)CO)CC[C@H]2[C@@H]3CCC4=CC(=O)CC[C@]4(C)[C@H]3[C@@H](O)C[C@@]21C`: the cell count in assay [1] stood at 559. The inhibition in assay [1] was -9.3% (inactive); in assay [3], -73.8% (inactive); in assay [5] it was -0.493% (inactive); in assay [10], 15.5% (inactive); in assay [11] it was -1.27% (inactive); in assay [12], 57.4% (active). Further, the inhibition of aggregation in [2] is -2.8% (inactive). Further, the nuclei count came out at 44.6% in assay [2] and 120% in [3]. For the same molecule, the figures for the z-score in [4] (setting [13]), in [4] (setting [14]) and in assay [4] (setting [15]) were -0.284, -0.0177 and 0.0777, respectively. The fluorescence slope in [6] is -0.554 (inactive). Moreover, the NADPH fluorescence slope in assay [7] was -4.6e-05 (inactive). In addition, the slope in [8] is 0.00469 (inactive). In [9], the result was inactive.

For the molecule `CCN(CC)c1ccc2c(C)c(-c3ccc(N)cc3)c(=O)oc2c1`, in assay [1], the cell count was determined as 446. Further, the inhibition in assay [1] is -5% (inactive); in assay [3], 25% (inactive); in assay [5], -4.78% (inactive); in assay [10], 55.8% (active); in assay [11] it was -44% (inactive); in assay [12] it was -91% (inactive). Besides, the inhibition of aggregation in [2] was 6.3% (inactive). For the same molecule, the nuclei count worked out at 98.2% in [2] and 149% in [3]. Besides, the z-score in [4] (setting [13]) is 0.788; in assay [4] (setting [14]), 0.208; in [4] (setting [15]) it was -0.594. Besides, the fluorescence slope in assay [6] is -0.133 (active). Further, the NADPH fluorescence slope in assay [7] was 0 (inactive). Moreover, in assay [8], the slope is 0.00526 (inactive). The call in [9] was inactive.

Take `CC(=O)O[C@]1(C(C)=O)CC[C@H]2[C@@H]3C[C@H](C)C4=CC(=O)CC[C@]4(C)[C@H]3CC[C@@]21C`: the cell count in assay [1] came out at 605. Also, the inhibition in [1] was 2.3% (inactive); in [3] it was -47.8% (inactive); in [5], 12.4% (inactive); in assay [10], -2.6% (inactive); in [11], 8.39% (inactive); in assay [12], 46.7% (inactive). Besides, in assay [2], the inhibition of aggregation is 0.3% (inactive). Further, the nuclei count amounted to 94.8% in assay [2] and 119% in assay [3]. Moreover, the z-score in assay [4] (setting [13]) is 1.33; in assay [4] (setting [14]), -0.458; in [4] (setting [15]), 0.835. The fluorescence slope in [6] is -0.521 (inactive). Besides, the NADPH fluorescence slope in assay [7] was -6e-06 (inactive). The slope in assay [8] is 0.00379 (inactive). The result in assay [9] was inactive.

For the molecule `Cn1c(-n2c(-c3ccco3)nc3ccccc3c2=O)nc2ccccc21`, in assay [1], the cell count worked out at 589. Moreover, the inhibition in assay [1] is -10.5% (inactive); in [3] it was -8.3% (inactive); in assay [5] it was 8.31% (inactive); in assay [10], 9.97% (inactive); in [11] it was 20.8% (inactive); in assay [12], 6.14% (inactive). In assay [2], the inhibition of aggregation was 32% (inactive). Besides, the nuclei count in assay [2] is 109%; in assay [3] it was 126%. Moreover, the z-score in assay [4] (setting [13]) was 0.944; in assay [4] (setting [14]) it was 0.431; in assay [4] (setting [15]), -0.392. Moreover, the fluorescence slope in assay [6] is -0.351 (inactive). In addition, the NADPH fluorescence slope in assay [7] is -6.3e-06 (inactive). Also, the slope in assay [8] was 0.00557 (inactive). The molecule was called inactive in [9].

`CC(=O)OCC[N+](C)(C)C`: the cell count in [1] turned out to be 554. Also, the inhibition in [1] was -8.9% (inactive); in [3], -102% (inactive); in assay [5], -0.493% (inactive); in assay [10], -4.51% (inactive); in assay [11] it was 11.3% (inactive); in assay [12], 31.5% (inactive). Also, the inhibition of aggregation in assay [2] was 10.6% (inactive). Also, the figures for the nuclei count in assay [2] and in [3] were 93.8% and 102%, respectively. Further, the figures for the z-score in assay [4] (setting [13]), in [4] (setting [14]) and in [4] (setting [15]) were -0.918, -0.674 and -0.99, respectively. Further, in assay [6], the fluorescence slope was -0.431 (inactive). In addition, the NADPH fluorescence slope in assay [7] is 1.1e-05 (inactive). Also, the slope in [8] is 0.0173 (active). Further, in assay [9], the outcome was inactive.

On to `CC(=O)OCC(=O)[C@@]1(O)CC[C@H]2[C@@H]3CCC4=CC(=O)C=C[C@]4(C)[C@@]3(Cl)[C@@H](Cl)C[C@@]21C`, for which the cell count in assay [1] came out at 574. Besides, the inhibition in assay [1] is -7.2% (inactive); in assay [3], -50.9% (inactive); in assay [5], 11.3% (inactive); in assay [10], 18.7% (inactive); in assay [11], 5.49% (inactive); in [12] it was 38.2% (inactive). For the same molecule, the inhibition of aggregation in [2] is -27.9% (inactive). Moreover, the nuclei count was found to be 64.3% in [2] and 118% in assay [3]. In addition, the z-score in assay [4] (setting [13]) was found to be 0.892; in assay [4] (setting [14]), 0.179; in [4] (setting [15]), 0.325. Further, the fluorescence slope in [6] was -0.484 (inactive). Also, in assay [7], the NADPH fluorescence slope was -5.1e-05 (inactive). Also, the slope in [8] is 0.00396 (inactive). Besides, in [9], the result was inactive.

Consider `COc1ccc(Cn2c(CCCO)nc3ccccc32)cc1OC`, for which the cell count in [1] was 577. Also, the inhibition in assay [1] is -7.7% (inactive); in [3], -84% (inactive); in assay [5], -5.89% (inactive); in [10], 2.72% (inactive); in assay [11] it was 13.3% (inactive); in assay [12], 22.4% (inactive). The inhibition of aggregation in [2] was -17% (inactive). For the same molecule, the nuclei count in [2] worked out at 105%; in assay [3] it was 122%. The z-score in assay [4] (setting [13]) was -0.981; in assay [4] (setting [14]), 1.12; in assay [4] (setting [15]), 1.14. For the same molecule, in [6], the fluorescence slope is -0.412 (inactive). Also, the NADPH fluorescence slope in [7] was -4.3e-05 (inactive). Moreover, the slope in assay [8] is 0.0064 (inactive). In addition, the result in assay [9] was inactive.

With `CCOC(=O)N1CCC(=C2c3ccc(Cl)cc3CCc3cccnc32)CC1`, the cell count in [1] amounted to 695. For the same molecule, the inhibition in assay [1] is -7.4% (inactive); in assay [3], -79.3% (inactive); in [5], 27.1% (inactive); in [10], -6.14% (inactive) and -3.57% (inactive); in assay [11], -15.2% (inactive); in assay [12] it was -34% (inactive). Besides, the inhibition of aggregation in assay [2] is -15% (inactive). Also, the nuclei count in assay [2] came out at 106%; in assay [3] it was 132%. Further, the results for the z-score in assay [4] (setting [13]), in [4] (setting [14]) and in assay [4] (setting [15]) were 1.11, 0.137 and -0.637, respectively. Besides, in assay [6], the fluorescence slope is -0.512 (inactive). Also, the NADPH fluorescence slope in assay [7] was -3.2e-05 (inactive). The slope in assay [8] was 0.00337 (inactive). Further, in assay [9], the outcome was “inactive; toxic”.

The values above are taken from PubChem BioAssay.
